Results published in PubChem BioAssay (NCATS).
Records with an inconclusive call do not appear. The source holds several records for some structures; these can differ, active in one and inactive in another. Activity calls are given as the source filed them. Unless noted, calls come from the whole dose curve; as a rule, active = well fitted curve in the direction sought with a large enough effect; inconclusive = small, poorly fitted or top-dose-only effect, or another doubt; inactive = no such curve, though single readings can be large; an effect the other way counts as inactive or inconclusive.

Columns and labels:
[1] = molecular target: Alpha-galactosidase (Coffea arabica) (UniProt Q42656); assay: Counterscreen for Glucocerebrosidase Inhibitors: qHTS Assay for Coffee Bean alpha-Galactosidase at pH 4.5 (AID 957); conditions: purified coffee bean alpha-galactosidase, fluorogenic substrate; series mostly up to 76.9 µM
How it was run: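 Quantitative HTS of compounds (0.7 nM to 77 uM) against coffee bean alpha-galactosidase at pH 4.5, measuring 4-methylumbelliferone fluorescence released from 80 uM substrate.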

[2] = MultiTox-Fluor Cytotoxicity Assay - LYMP1-001 - Live Cells (AID 947); conditions: LYMP1-001 lymphoblastoid cells, live-cell protease fluorescence viability; series mostly up to 92.2 µM
[3] = Cell Viability - LYMP1-002 - Assay at 16 hr (AID 948); conditions: LYMP1-002 lymphoblastoid cell viability; series mostly up to 92.2 µM
How it was run: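 LYMP1-002 human lymphoblastoid cells, 2500/well; 5 hr 37 C; cpd 16 hr 37 C; CellTiter-Glo 30 min RT; luminescence (ATP). Concentration-response, Hill-fit AC50. Pos ctrl tetraoctylammonium bromide.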

[4] = MultiTox-Fluor Cytotoxicity Assay - LYMP1-002 - Live Cells (AID 955); conditions: LYMP1-002 lymphoblastoid live-cell protease fluorescence viability; series mostly up to 46.1 µM;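 note: cells exposed to compound for 16 hours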
How it was run: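 In this qHTS viability format, lymphoblastoid cells (LYMP1-002, human) received compound for 16 hr at 37 C. Fluorogenic GF-AFC cleavage by viable cells was detected at 405/510 nm after 1 h at room temperature.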

[5] = MultiTox-Fluor Cytotoxicity Assay - LYMP1-002 - Dead Cells (AID 960); conditions: LYMP1-002 lymphoblastoid cells, dead-cell protease fluorescence; series mostly up to 46.1 µM; note: nearly all actives have a fitted effect of over 60% in size
How it was run: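 Concentration-dependent increases in membrane-leaked protease activity are quantified in LYMP1-002 cells after 16 hr treatment; values are normalized against DMSO and tetraoctylammonium bromide (15 uM) controls and AC50 derived by Hill modeling.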

[6] = MultiTox-Fluor Cytotoxicity Assay - LYMP1-003 - Dead Cells (AID 961); conditions: LYMP1-003 lymphoblastoid cells, dead-cell protease fluorescence; series mostly up to 92.2 µM; note: nearly all actives have a fitted effect of over 70% in size
How it was run: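 Human lymphoblastoid LYMP1-003 cells (2500/well) were treated with compounds for 16 hr at 37 C in complete medium. Dead-cell protease release was read by bis-AAF-R110 fluorescence (Ex/Em 485/520). AC50 came from Hill fits, normalized to DMSO and 15 uM tetraoctylammonium bromide.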

[7] = MultiTox-Fluor Cytotoxicity Assay - LYMP1-003 - Live Cells (AID 962); conditions: LYMP1-003 lymphoblastoid cells, MultiTox-Fluor live-cell protease fluorescence; series mostly up to 92.2 µM;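 note: cells exposed to compound for 16 hours at 37 °C; cytotoxic hits lower the live-cell protease signal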
How it was run: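 Human lymphoblastoid line LYMP1-003 in complete culture medium, treated 16 hr with titrated compounds. Viable cells quantified via cell-permeant GF-AFC substrate fluorescence; AC50 derived by Hill fitting.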

[8] = Cell Viability - LYMP1-003 - Assay at 24 hr (AID 963); conditions: LYMP1-003 lymphoblastoid cell viability; series mostly up to 92.2 µM
How it was run: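 The lymphoblastoid line was treated with titrated compounds for 24 hours, and viable cell number estimated from luciferase-based ATP luminescence.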

[9] = Cell Viability - LYMP2-003 (AID 965); conditions: LYMP2-003 lymphoblastoid cell viability; series mostly up to 92.2 µM;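 note: cells exposed to compounds for 24 h before reading; nearly all actives have a fitted effect of over 50% in size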
How it was run: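 CellTiter-Glo luminescence (cellular ATP) after 24 h compound exposure at 37 C in complete medium; 2500 cells/well, 5 h settling beforehand. Concentration-response fitted to standard Hill equation for AC50. Tetraoctylammonium bromide served as positive control.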

[10] = Cell Viability - LYMP2-004 (AID 966); conditions: LYMP2-004 lymphoblastoid cell viability, qHTS; series mostly up to 92.2 µM; note: nearly all actives have a fitted effect of over 65% in size
How it was run: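 Viable-cell number estimated from ATP luminescence (CellTiter-Glo) in 2500 human lymphoblastoid cells/well after 24 hr at 37 C with compound. AC50 fitted to the standard Hill equation.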

[11] = Cell Viability - LYMP2-005 (AID 967); conditions: LYMP2-005 lymphoblastoid cell viability; series mostly up to 92.2 µM
How it was run: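 Steps: seed 2500 LYMP2-005 cells/well, incubate 5 h at 37 C, add compound, incubate 24 h at 37 C, add CellTiter-Glo, wait 30 min at RT, read luminescence. Concentration-response data fitted to Hill equation for AC50.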

[12] = Cell Viability - LYMP2-009 (AID 968); conditions: LYMP2-009 lymphoblastoid cell viability; series mostly up to 92.2 µM; note: nearly all actives have a fitted effect of over 55% in size
[13] = Cell Viability - LYMP2-011 (AID 969); conditions: LYMP2-011 lymphoblastoid cells viability; series mostly up to 92.2 µM; note: nearly all actives have a fitted effect of over 60% in size
How it was run: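 Cells seeded at 2500 per well rest 5 hr before compound addition, then incubate 24 hr at 37 C. CellTiter-Glo reagent is added for 30 min at room temperature before luminescence detection.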

[14] = Cell Viability - LYMP2-013 (AID 970); conditions: LYMP2-013 lymphoblastoid cells viability; series mostly up to 92.2 µM; note: nearly all actives have a fitted effect of over 55% in size
How it was run: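 In complete culture medium, human lymphoblastoid cells were dosed for 24 hr at 37 C, with tetraoctylammonium bromide (6.4pM to 92 uM) as positive control. Viability reflects luciferase-based ATP signal; AC50 derived from concentration-response curves.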

[15] = Cell Viability - LYMP2-015 (AID 971); conditions: LYMP2-015 lymphoblastoid cell viability; series mostly up to 92.2 µM; note: nearly all actives have a fitted effect of over 55% in size
How it was run: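 AC50 values reflect Hill-model fits of ATP-based luminescence (CellTiter-Glo) from a human lymphoblastoid line, 2500 cells/well, treated 24 hr at 37 C.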

[16] = Cell Viability - LYMP2-017 (AID 972); conditions: LYMP2-017 lymphoblastoid cell viability; series mostly up to 92.2 µM;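 note: cells exposed to compound for 24 hours at 37 °C; nearly all actives have a fitted effect of over 55% in size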
How it was run: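 In this qHTS format, lymphoblastoid cells in complete medium receive test compound for a day at 37 C before ATP content is quantified by luciferase luminescence. Reported AC50 figures come from standard Hill-equation curve fitting.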

[17] = Cell Viability - LYMP2-019 (AID 973); conditions: LYMP2-019 lymphoblastoid cell line viability; series mostly up to 92.2 µM; note: nearly all actives have a fitted effect of over 55% in size
How it was run: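 AC50 values come from Hill-equation modelling of qHTS concentration-response curves, where viability is measured as luciferase-based ATP luminescence in the lymphoblastoid line after 24 hr compound exposure in complete culture medium.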

[18] = Cell Viability - LYMP2-021 (AID 974); conditions: LYMP2-021 lymphoblastoid cells viability; series mostly up to 92.2 µM
How it was run: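 In qHTS format, compounds are tested against 2500 lymphoblastoid cells per well for 24 h; viable cell number is inferred from ATP-driven luciferase light, and Hill-equation fitting yields AC50 values.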

[19] = molecular target: Pyruvate kinase PKM (Homo sapiens) (UniProt P14618); assay: qHTS Assay for Activators of Human Muscle Pyruvate Kinase (AID 954; active = well fitted curve in the direction sought with a large enough effect, not every such curve was filed as active); conditions: purified human muscle pyruvate kinase, luciferase-coupled luminescence, 1 h; series mostly up to 57.5 µM
How it was run: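 A coupled luminescent readout tracked ATP made from ADP by purified PKM2. Final conditions included 0.1 nM enzyme, PEP and ADP at 0.5 and 0.1 mM, pH 7.2 imidazole buffer with BSA, and a one-hour room-temperature reaction.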

[20] = Cell Viability - LYMP1-003 - Assay at 40 hr (AID 964); conditions: LYMP1-003 lymphoblastoid viability; series mostly up to 92.2 µM; note: nearly all actives have a fitted effect of over 60% in size; note: potency is the fitted concentration of half-maximal effect
How it was run: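 Acute toxicity is scored as a concentration-dependent loss of intracellular ATP in LYMP1-003 cells (2500/well, complete medium) after 40 hr at 37 C, measured by CellTiter-Glo luminescence; AC50 values derive from standard Hill modelling.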

Measured: Potency

Chain of Pyruvate kinase PKM (Homo sapiens) (P14618 whole entry, looked up): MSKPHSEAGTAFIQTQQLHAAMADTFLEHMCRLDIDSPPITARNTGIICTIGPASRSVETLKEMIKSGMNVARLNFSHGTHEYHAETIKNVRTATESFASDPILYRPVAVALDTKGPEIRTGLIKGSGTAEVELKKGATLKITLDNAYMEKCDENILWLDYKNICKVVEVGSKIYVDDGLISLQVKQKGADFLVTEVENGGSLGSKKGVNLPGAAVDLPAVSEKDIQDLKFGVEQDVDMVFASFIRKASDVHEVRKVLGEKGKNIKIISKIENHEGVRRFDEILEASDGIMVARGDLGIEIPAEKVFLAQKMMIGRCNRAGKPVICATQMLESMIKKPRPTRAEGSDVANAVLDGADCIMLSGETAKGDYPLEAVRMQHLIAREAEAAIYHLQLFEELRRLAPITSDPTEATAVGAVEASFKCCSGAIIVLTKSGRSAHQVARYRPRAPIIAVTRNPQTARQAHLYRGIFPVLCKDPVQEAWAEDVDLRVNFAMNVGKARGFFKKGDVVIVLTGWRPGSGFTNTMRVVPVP
Chain of Alpha-galactosidase (Coffea arabica) (Q42656 whole entry, looked up): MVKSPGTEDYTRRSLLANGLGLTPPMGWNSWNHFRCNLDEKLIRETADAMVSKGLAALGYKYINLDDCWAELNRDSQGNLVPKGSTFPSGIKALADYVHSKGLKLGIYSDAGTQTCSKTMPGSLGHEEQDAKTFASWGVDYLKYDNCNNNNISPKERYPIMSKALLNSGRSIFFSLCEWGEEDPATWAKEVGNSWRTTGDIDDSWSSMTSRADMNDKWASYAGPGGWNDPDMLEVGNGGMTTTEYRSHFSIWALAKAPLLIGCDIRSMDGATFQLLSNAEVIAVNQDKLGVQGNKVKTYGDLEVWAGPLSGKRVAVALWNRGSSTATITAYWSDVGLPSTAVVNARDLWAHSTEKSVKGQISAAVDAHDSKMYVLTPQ

CCCOc1ccccc1-c1nc2n[nH]nc2c(=O)[nH]1
inactive: [1]

CNC(=O)Oc1cccc2ccccc12
not listed: [1] | [19] | [20]
inactive: all other assays above

C[C@H](N)[C@H](O)c1ccc(O)c(O)c1
inactive: [19]

CCOC(=O)Nc1ccc(NCc2ccc(F)cc2)nc1N
inactive: [1]

COc1ccc(C(=O)N2CCCC2=O)cc1
inactive: [19]

NC(=O)CN1CCCC1=O
inactive: [19]

CCCCCCCCC(=O)NCc1ccc(O)c(OC)c1
inactive: [19] | [1]

CCN(CC)CC(=O)Nc1c(C)cccc1C
inactive: [1]

NC(=O)CC[C@@H](N)C(=O)O
inactive: [1]

COC(=O)C1=CCCN(C)C1
inactive: [19] | [1]

NCCc1cnc[nH]1
inactive: [1]

O=C(O)c1nn(Cc2ccc(Cl)cc2Cl)c2ccccc12
inactive: [19]

Cc1cc(C(C)(C)C)c(O)c(C)c1CC1=NCCN1
inactive: [1]

COP(=O)(OC)OC=C(Cl)Cl
6.31 µM (active) and inactive: [20]
not listed: [1] | [6] | [10] | [19]
inactive: all other assays above

O=C(O)c1cccnc1Nc1cccc(C(F)(F)F)c1
inactive: [1]

CCCn1cnc2c1c(=O)n(CCCCC(C)=O)c(=O)n2C
inactive: [1]

c1ccc2nc(N3CCNCC3)ccc2c1
inactive: [19] | [1]

Oc1c(Br)cc(Br)cc1Br
not listed: [1] | [19]
inactive: all other assays above
